62 molecules from PubChem BioAssay AID686978 (National Center for Advancing Translational Sciences (NCATS), 2013) can be followed below.

The whole screen tested about 420,000 compounds, of which about 64,000 (15%) were called active. Another 27% or so got no clear call; they are omitted. Calls follow the shape of the dose curve; as a rule, active = well fitted inhibition curve with a large enough effect; inconclusive = small, poorly fitted or top-dose-only effect; inactive = flat fitted curve, though single readings scatter. The list is a sample of the results. A call without a number means that no potency is given here.
Potency is read from the fitted curve at half-maximal effect.

The nature of the test: qHTS for Inhibitors of human tyrosyl-DNA phosphodiesterase 1 (TDP1): qHTS in cells in absence of CPT. Also: nearly all actives have a fitted effect of over 55% in size. To be noted: DT40 Tdp1-/- hTDP1 cells, no CPT, ATP luminescence, 48 h; activity change, negative = growth inhibition: at 46.2 µM (top of the series). The method, boiled down: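 Chicken DT40 Tdp1-/- cells complemented with human TDP1, screened without camptothecin (DMSO vehicle only), 400 cells/well. Compounds pin-transferred, cells incubated at 37 °C for at least 48 hr. Growth read as ATP-dependent luminescence (CellTiter-Glo, 30 min at RT).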
Background: In qHTS, concentration-response curves come from the screen itself.
For the molecule `O=C(COC(=O)CC1CC2CCC1C2)NC(=O)NC1CCCC1` (configuration not stated), the Potency result was “inactive”. For `COC(=O)C(NS(=O)(=O)c1ccc(F)cc1)c1ccccc1` (configuration not stated) the value was “inactive”. For `CC(C)(C)NS(=O)(=O)c1ccc(NC(=O)NC2CCCCC2)cc1` the value was “inactive”; for `Cn1cccc1C(=O)OCC(=O)NCCc1ccccc1`, “inactive”. Turning to `N/C(=N\OC(=O)Nc1ccccc1)c1ccno1`, the Potency entry was “inactive”. The result for `COCC1CCCN(C(=O)c2ccc3oc(C(C)C)nc3c2)C1` (configuration not stated) reads “inactive”. The result for `COc1ccc(C2/C(=C(/O)c3ccccc3)C(=O)C(=O)N2C)c(OC)c1` (configuration not stated) reads “inactive”; that for `O=C(NC1(C(F)(F)F)NC(=O)N(Cc2cccnc2)C1=O)c1ccccc1Cl` (configuration not stated), “inactive”; that for `Cc1cccc(C)c1NC(=O)CN1C(=O)C(C)Oc2ccccc21` (configuration not stated), “inactive”. Take `CC(=O)N1c2ccccc2CC1C(=O)N1CCN(c2ccc(F)cc2)CC1` (configuration not stated): the Potency entry was “inactive”. For `CCCCN=C1N/C(=C\c2ccco2)C(=O)N1c1ccccc1` the value was 29.1 µM (active). Take `CCOc1ccc(N2C(=O)CN(c3cccc4ccccc34)C2=S)cc1`: the Potency entry was “inactive”. Regarding `O/N=C(\C[n+]1ccccc1)c1ccc(Br)cc1`, the Potency entry was “inactive”. In the case of `Cc1cccc(-n2cnc(C(=O)Nc3cccnc3)c2)n1`, the Potency entry is “inactive”. For `COc1ccc(C2/C(=C(/O)c3ccc(OC(C)C)cc3)C(=O)C(=O)N2CCCN2CCOCC2)cc1` (configuration not stated) the value was “inactive”; for `CC(C)c1nc(SCC(=O)NC(=O)NC(C)(C)C)n[nH]1`, “inactive”; for `CN(CC(=O)Nc1ccc(S(=O)(=O)N2CCCC2)cc1)Cc1ccc(Cl)c(Cl)c1`, 18.4 µM (active). For `Cn1c(=O)n(Cc2c(F)cccc2Cl)c(=O)c2c1nc1n2CCN1c1ccc(F)cc1` the value was “inactive”; for `CCCCOc1ccc(C(=O)NCC(=O)OCC(=O)c2c(N)n(C)c(=O)n(C)c2=O)cc1`, “inactive”. For `CC1Cc2ccccc2N1S(=O)(=O)c1cccc(C(=O)OCC(=O)N2CCOCC2)c1` (configuration not stated) the value was “inactive”; for `Cc1ccc(CNC(=O)Nc2nnc([C@H]3C[C@H](O)[C@@H](CO)O3)s2)cc1`, “inactive”; for `Cn1ccc(NC(=O)Nc2ccc(Cl)cc2)n1`, “inactive”.

As to `CCC(C)c1ccccc1N1CC(C(=O)N2CCN(S(=O)(=O)c3ccc(F)cc3)CC2)CC1=O` (configuration not stated), the Potency entry is “inactive”. For `CC1CCCN(S(=O)(=O)c2ccc3[nH]c(=O)cc(C(=O)NCCc4ccc(Cl)cc4)c3c2)C1` (configuration not stated) the value was “inactive”. As for `CCOc1ccc(CN2CCN(Cc3ccc4cc(F)ccc4n3)CC2CCO)cc1` (configuration not stated), the Potency is 25.9 µM (active). For `C=CCn1c(SCc2ccc(Cl)c(Cl)c2)nnc1C(CO)NC(=O)c1ccc(OC)cc1` (configuration not stated) the value was 20.6 µM (active); for `Cc1cccc(N(CC(=O)N2CCOCC2)S(C)(=O)=O)c1`, “inactive”; for `COc1ccc(-c2cnc(SCCNC(=O)c3ccc4c(c3)OCO4)[nH]2)cc1`, “inactive”. The result for `CSCC[C@H](NC(=O)NCCc1ccc(F)cc1)C(=O)O` reads “inactive”; that for `COCc1c(C(=O)N/N=C/C2CC=CCC2)nnn1-c1nonc1N` (configuration not stated), “inactive”; that for `CC(C)Cc1nn2c(=O)cc(O)nc2s1`, “inactive”. For `COc1cc(=O)n2c(c1C(=O)NC(C)c1ccco1)CCN(C(=O)c1cn3ccc(C)cc3n1)CC2` (configuration not stated) the value was “inactive”; for `O=C(O)C1C2C=CC(C2)C1C(=O)N1CCN(CCO)CC1` (configuration not stated), “inactive”; for `COc1ccccc1C(=O)COC(=O)CNS(=O)(=O)c1ccc(NC(C)=O)cc1`, “inactive”. As for `Nc1nc(SCC(=O)N2CCN(S(=O)(=O)c3ccc(Cl)cc3)CC2)n[nH]1`, the Potency result was “inactive”. The result for `O=C(Nc1ccccc1)N(Cc1cccnc1)Cc1ccco1` reads “inactive”; that for `CN(C)CCCN(C(=O)c1ccc(S(=O)(=O)N2CCCCCC2)cc1)c1nc2ccc(Br)cc2s1`, 18.4 µM (active). For `COC(=O)CSc1ncnc2c1cnn2-c1ccc(C)cc1C` the value was “inactive”. The result for `CN1C(=O)/C(=C/c2ccc(C(=O)NC3CCCC3)cc2)Oc2ccccc21` reads 10.3 µM (active); that for `O=C1OCCOC2CCCc3oc(-c4ccccc4)c1c32` (configuration not stated), “inactive”. `CCCCCOc1ccc(/C=C/C(=O)NCCc2nc3ccccc3[nH]2)cc1OC`: the Potency is 9.2 µM (active). The result for `COC(=O)c1cc2n(n1)CCCNC2=O` reads “inactive”; that for `CN1CCN(C(=O)/C(=C\c2ccc3c(c2)OCO3)NC(=O)c2cccs2)CC1`, “inactive”. For `CC(C)(O)C#Cc1ccc(C(=O)N2CCC(C(N)=O)(N3CCCCC3)CC2)cc1` the value was “inactive”; for `CCCCCCNC(=O)O[C@H]1CN(C(=O)OC(C)C)N(C(=O)OC(C)C)[C@@H]2CN(S(=O)(=O)c3ccc(C)cc3)C[C@]12O`, 16.4 µM (active). For the molecule `CSC1=NCCN1C(=O)Cc1cccc2ccccc12`, the Potency result was “inactive”. The result for `CO/N=C/c1cn(-c2ccc(Cl)cc2)nn1` reads “inactive”; that for `CCOC(=O)C1CCN(C(=O)COC(=O)C2CCN(S(=O)(=O)c3ccc4c(c3)OCCO4)CC2)CC1`, “inactive”; that for `CSc1ccccc1NC(=O)CN(C)CC(=O)Nc1cccc(Br)c1`, 23.1 µM (active).

In the case of `NC(=S)NN=Cc1ccc(OC(=O)COc2cc(Cl)c(Cl)cc2Cl)cn1`, the Potency was 5.8 µM (active). In the case of `CCCCC1N2CC3([N+](=O)[O-])CN1CC([N+](=O)[O-])(C2)C3(C)C` (configuration not stated), the Potency entry was “inactive”. Consider `COc1cccc(NC(=O)Cn2c3ccc(F)cc3c3nc4n(c(=O)c32)CCS4)c1`, for which the Potency entry is “inactive”. For `O=C(NCC1CCCO1)c1cc2c(s1)CCCC2` (configuration not stated) the value was “inactive”; for `CCc1ccc(-c2cc(C)no2)cc1S(=O)(=O)NCCc1ccc(S(N)(=O)=O)cc1`, “inactive”; for `CN1CCC(OC(=O)COc2ccc(Cl)cc2Cl)CC1`, “inactive”.

Take `CCC(=O)c1ccc(OCC(O)CN2CCN(c3cccc(C(F)(F)F)c3)CC2)cc1` (configuration not stated): the Potency was 25.9 µM (active). The result for `O=C(OCc1ccccc1F)c1ccc2c(c1)OCCO2` reads “inactive”.

On to `O=C(Oc1ccccc1Cl)c1ccc(N2CCOCC2)c([N+](=O)[O-])c1`, for which the Potency entry is “inactive”.

On to `CC12CCC(C(=O)N3CCN(c4ncccn4)CC3)(c3nc4ccccc4nc31)C2(C)C` (configuration not stated), for which the Potency was 23.1 µM (active). As to `Cc1cc(NC(=O)c2cccc(Cl)c2)ccc1-c1cc2ccccc2oc1=O`, the Potency was 23.1 µM (active). For `O=C(NCCCn1ccnc1)c1cc(Br)c(Br)s1` the value was “inactive”; for `C=CCn1c(=NC(=O)c2ccc(S(=O)(=O)N3CCCC3)cc2)sc2cc(NC(C)=O)ccc21`, “inactive”.
